# Measurements: PubChem BioAssay (NCI)
# About 83,000 compounds went through this panel and 20% of them were active in at least one assay; those are over-represented in the sample as a whole.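 In brief: 96-well plates, 48 h treatment, single concentration, percent growth endpoint.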 Unmarked numbers belong to inactive results. Activity calls are given as the source filed them.
# Tested on: OVCAR-3 ovarian
# Assay: NCI-60 one-dose screen, 48 h (100 = growth as untreated, 0 = no growth, -100 = all killed)
# Details: 10 µM unless noted
# Protocol: Growth inhibition of the OVCAR-3 human tumor cell line is measured as a screen for anti-cancer activity. Cells are grown in 96 well plates and exposed to the test compound for 48 hours. Compounds are tested at a single concentration, which is 10^-5 M for most compounds. The reported endpoint is percent growth (GI% or GIPRCNT), where numbers from 0 - 100% represent growth inhibition, and numbers from -100% - 0 represent cell death. For example, a value of 40 represents 60% growth inhibition. A value of 0 means no net growth occurred over the course of the experiment. A value of -40 indicates 40% of cells at the beginning of the experiment died by the end of the experiment. A value of -100 means all cells are dead at the end of the experiment.
# NCI-60 Human Tumor Cell Lines Screen was performed using the standard one-dose NCI protocol, which is described in more detail at https://dtp.cancer.gov/discovery_development/nci-60/default.htm.
# Compounds with GIPRCNT values below 10 were considered active. Activity score was based on GIPRCNT using the following formula: […]
# Score is 0 for GIPRCNT values of 100 or above, 50 for GIPRCNT values of 0, and 100 for GIPRCNT values of -100.
row,SMILES,growth
1,NS(=O)(=O)c1cccc(Nc2nc(SCC(=O)c3ccc(Br)cc3)nc3ccccc23)c1,44%
2,O=C1/C(=C/C2=Cc3ccccc3OC2)SC(=S)N1c1ccc(F)cc1,109%
3,CN(C)c1ccc(-c2c(NC(C)(C)C)nc3c(OCCc4ccccc4)cccn23)cc1,20.2%
4,Cc1cccc(/C=C/c2nn3c(-c4ccco4)nnc3s2)c1,110%
5,CC(C)(C)Nc1nc2c(OCCc3ccccc3)cccn2c1-c1cccc(F)c1,-0.703% (active)
6,N#Cc1nc(-c2ccccc2)oc1S(=O)(=O)N1CCCCC1,-54.2% (active)
7,C#Cc1nc(C2=C(C)C(O)/C(=N/O)C2)cs1 (stereo not given),125%
8,COc1ccc(/C=N/NC(=O)c2[nH]c3ccc(Br)cc3c2-c2ccccc2)o1,16.6%
9,CN1CCN(Cc2ccc(NC(=O)c3cncc(C#Cc4cnc5[nH]ncc5c4)c3)cc2C(F)(F)F)CC1,51.9%
10,CC(C)(C)Nc1nc2c(OCCc3ccccc3)cccn2c1-c1ccc(Cl)cc1,6.36% (active)
11,O=[N+]([O-])c1ccc(O)c2ncccc12,11.4%
12,COc1ccc(C(=O)/C=C/c2ccc(OCc3ccc(C)cc3)c(OC)c2)cc1OC,76.8%
13,CC(O)C(NC(=O)C1CCCN1C(=O)CNC(=O)C1CC(=O)NCC(=O)NC(Cc2c[nH]c3ccccc23)C(=O)NC(Cc2ccc(O)cc2)C(=O)NCC(=O)NC(CO)C(=O)NC(CCC(N)=O)C(=O)NC(Cc2c[nH]c3ccccc23)C(=O)N1)C(=O)NCC(=O)NC(CCC(N)=O)C(=O)NC(CCCNC(=N)N)C(=O)NC(CC(=O)O)C(=O)O (stereo not given),102%
14,CN(C)S(=O)(=O)c1oc(-c2ccccc2)nc1C#N,62.4%
15,Cn1c(SCC(=O)Nc2ccc(-c3nc4ccc([N+](=O)[O-])cc4[nH]3)cc2)nc2ccccc2c1=O,90.6%
16,Cc1ccc(/C=C/c2nn3c(-c4ccco4)nnc3s2)cc1C,114%
17,O=C1Nc2cc(Cl)ccc2/C1=C\c1ccc(OCc2ccc([N+](=O)[O-])cc2)cc1,87.8%
18,CCN1CCN(S(=O)(=O)c2oc(-c3ccc(Cl)cc3)nc2C#N)CC1,41.8%
19,OC1CCN(CCCOc2c3ccccc3nc3c2oc2ccccc23)CC1,-18.7% (active)
20,c1ccc2c(NCCCN3CCOCC3)c3oc4ccccc4c3nc2c1,-19.6% (active)

row,SMILES,growth
1,N#Cc1nc(-c2ccccc2)oc1S(=O)(=O)N1CCN(CCc2ccccn2)CC1,31.2%
2,N#Cc1c(-c2ccc(Cl)cc2)nc2c(-c3ccccc3)c(Nc3ccccc3)nn2c1N,58.4%
3,COc1cc(-c2ccc3ncnc(NC(C)c4ccccc4)c3c2)cnc1OC (stereo not given),25.2%
4,O=C(N/N=C/c1ccco1)c1[nH]c2ccc(Br)cc2c1-c1ccccc1,21.5%
5,O=C(c1ccc(Cl)cc1)C1[C@H](c2ccc(Cl)cc2)[C@@H](c2ccccc2)NC12C(=O)Nc1ccc(Br)cc12 (stereo not given in full),25.5%
6,O=C1NC(=C(Cl)Cl)/C(=N/S(=O)(=O)N2CCCCC2CC2(C(F)(F)F)N=N2)N1 (stereo not given),-15.1% (active)
7,COc1cc(-c2nc3ccc(-c4nnc(SCC(=O)Nc5ccc(C(C)=O)cc5)o4)cc3[nH]2)cc(OC)c1OC,119%
8,C/C(=C(/c1ccc(Cl)cc1)c1ccc(OCCN)cc1)c1ccc(C)cc1,105%
9,COc1cc(/C=C/C(=O)c2cc(OC)c(OC)c(OC)c2)ccc1OCc1ccc(F)cc1,38.2%
10,Cc1nc2cnc(N)c(C#Cc3cncc(C(=O)Nc4ccc(Cl)c(C(F)(F)F)c4)c3)c2nc1C,39.3%
11,CN(C)CCCOc1c2ccc(Cl)cc2nc2c1oc1ccccc12,-10.4% (active)
12,OC1CCN(CCCOc2c3ccc(Cl)cc3nc3c2oc2ccccc23)CC1,0.661% (active)
13,CN(C)CCCOc1c2ccc(Cl)cc2nc2c1oc1ccc(Cl)cc12,45.4%
14,Clc1ccc(Cc2nnc3sc(-c4cccnc4)nn23)cc1,107%
15,CCOC(=O)c1c(Nc2ccccc2)nn2c(N)c(C#N)c(-c3ccc(OC)cc3)nc12,101%
16,[Cl][Ru].c1ccc(-c2cc(-c3ccccn3)nc(-c3ccccn3)c2)cc1.c1ccc(-c2ccnc3c2ccc2c(-c4ccccc4)ccnc23)cc1,-64.2% (active)
17,O=c1[nH]c2ccccc2cc1CSc1ccccc1Nc1nccc(-c2ccc(C(F)(F)F)cc2)n1,69.8%
18,O=C1Nc2cc(Cl)ccc2/C1=C\c1ccc(OCc2ccc(Br)cc2F)cc1,-64.7% (active)
19,CS(=O)(=O)c1ccc(-c2nc3ccccn3c2/C=N/Nc2nc(-c3ccc(Cl)cc3)cs2)cc1,124%
20,COc1ccccc1C(=O)CSc1nc(Nc2ccc(S(N)(=O)=O)cc2)c2ccccc2n1,107%
